From PubChem BioAssay (Tox21)
Inconclusive results are not listed. Activity calls are given as the source filed them. Unless noted, calls follow the shape of the dose curve; as a rule, active = well fitted curve in the direction sought with a large enough effect in the repeat runs; inconclusive = weak or mixed curves; inactive = no such curve, though single readings can be large; an effect the other way counts as inactive or inconclusive.

Legend:
[1] = qHTS assay to identify small molecule agonists of the sonic hedgehog signaling (Shh) pathway (AID 1259368; calls by dose curve;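 also: NIH/3T3-derived 3T3Gli1-Luc cells carrying a stable Gli1-driven firefly luciferase reporter; series mostly up to about 92 µM; nearly all actives have a fitted effect of over 15% in size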)
Summary of the method: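 Luminescence was read after 30 min at room temperature with luciferase reagent. Before that, 3T3Gli1-Luc cells (NIH/3T3 clone, stable Gli1-Luc reporter; 2,000/well) were exposed to compounds for 24 hr at 37C, 5% CO2, compounds being added 4 hr post-plating.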

[2] = qHTS assay to identify small molecule antagonists of the sonic hedgehog signaling (Shh) pathway (AID 1259369; calls by dose curve; also: nearly all actives have a fitted effect of over 45% in size)
Summary of the method: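 Antagonist mode: compound added to 3T3 Gli1-Luc cells followed by conditioned-medium stimulation, 24 h at 37 C, 5% CO2. Inhibition taken as loss of Gli1-driven luciferase luminescence.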

[3] = target: Estrogen receptor beta (Homo sapiens) (UniProt Q92731); experiment: qHTS assay to identify small molecule agonists of the estrogen receptor beta (ER-beta) signaling pathway (AID 1259377; active = well fitted activation curve with a large enough effect in the signal ratio in the repeat runs, not every such curve was filed as active; the % refers to the signal ratio)
Summary of the method: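 Screening used GripTite ER-beta-UAS-bla cells held in 2% charcoal-stripped FBS medium. After overnight (16 hr) compound incubation at 37C, beta-lactamase activity was detected with a FRET substrate by fluorescence.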

[4] = target: Estrogen receptor beta (Homo sapiens) (UniProt Q92731); experiment: qHTS assay to identify small molecule antagonists of the estrogen receptor beta (ER-beta) signaling pathway (AID 1259378; active = well fitted inhibition curve with a large enough effect in the signal ratio in the repeat runs, not every such curve was filed as active; the % refers to the signal ratio)
Summary of the method: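 ER-beta-UAS-bla HEK293T (GripTite) cells in 2% charcoal-stripped FBS medium were preincubated 6 hr at 37C, dosed with compound, then stimulated with 1 nM E2 (final) for 16 hr; beta-lactamase reporter read by B/G FRET fluorescence after 2 hr substrate loading.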

[5] = qHTS assay to identify small molecule agonists of the androgen receptor (AR) signaling pathway in the presence of an antagonist - cell viability counter screen (AID 1259379);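 also: MDA-kb2 human breast cancer cells carrying an MMTV luciferase reporter; series mostly up to about 92 µM; nearly all actives have a fitted effect of over 25% in size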
Summary of the method: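 Cytotoxicity counter-screen run in the same wells as the nilutamide-challenged (3.0 µM final) AR agonist assay in MDA-kb2 cells. Compounds tested at 15 concentrations for 16 h, 37 °C without CO2; CellTiter-Fluor fluorescence read.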

[6] = qHTS assay to identify small molecule agonists of the estrogen receptor beta (ER-beta) signaling pathway - cell viability counter screen (AID 1259380); also: nearly all actives have a fitted effect of over 30% in size
Summary of the method: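 Cell viability counter screen: CellTiter-Glo luminescence (30 min, room temperature) measured in the same wells as the beta-lactamase readout, after 16 hr compound exposure at 37C of ER-beta-bla HEK293T cells in 2% charcoal-stripped FBS medium.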

[7] = qHTS assay to identify small molecule antagonists of the estrogen receptor beta (ER-beta) signaling pathway - cell viability counter screen (AID 1259382); also: series mostly up to about 92 µM; nearly all actives have a fitted effect of over 55% in size
Summary of the method: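 Cytotoxicity was measured in the same wells by CellTiter-Glo luminescence after 30 min at room temperature. Cells were ER-beta-bla HEK293T in charcoal-stripped serum, given compound together with 1 nM E2 and incubated 16 h at 37C.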

[8] = target: Estrogen receptor (Homo sapiens) (UniProt P03372); experiment: qHTS assay to identify small molecule agonists of the estrogen receptor alpha (ER-alpha) signaling pathway in the presence of an antagonist (AID 1259383; calls by dose curve; also: top concentration of the series differs between compounds; nearly all actives have a fitted effect of over 15% in size)
Summary of the method: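 Agonist-mode confirmation run in the presence of 10.0nM (final) ICI-182,780 antagonist. The reporter was ERE-driven luciferase in VM7Luc4E2 cells, grown in charcoal-stripped serum. Cells were exposed to 15-concentration compound series for 22hr, then ONE-Glo luminescence was read.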

[9] = qHTS assay to identify small molecule agonists of the estrogen receptor alpha (ER-alpha) signaling pathway in the presence of an antagonist - cell viability counter screen (AID 1259386); also: series mostly up to about 92 µM; nearly all actives have a fitted effect of over 30% in size
Summary of the method: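 Compounds tested at 15 concentrations for 22 h at 37C alongside 10.0nM (final) ICI-182,780 antagonist, in VM7Luc4E2 cells grown in phenol red-free, charcoal-stripped medium. Viability read by CellTiter-Fluor fluorescence after 1 h reagent incubation.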

[10] = target: Progesterone receptor (Homo sapiens) (UniProt P06401); experiment: qHTS assay to identify small molecule agonists of the progesterone receptor (PR) signaling pathway (AID 1346784; calls by dose curve; also: nearly all actives have a fitted effect of over 30% in size)
Summary of the method: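 Seed PR-UAS-bla HEK 293T cells (2% charcoal-stripped FBS), incubate 6 hr at 37C; add compounds in DMSO, 16 hr at 37C; add LiveBLAzer B/G substrate, 2 hr RT; read fluorescence intensity.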

[11] = target: Progesterone receptor (Homo sapiens) (UniProt P06401); experiment: qHTS assay to identify small molecule antagonists of the progesterone receptor (PR) signaling pathway (AID 1346795; active = well fitted inhibition curve with a large enough effect in the signal ratio in the repeat runs, not every such curve was filed as active; the % refers to the signal ratio)
Summary of the method: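 Screening used a GripTite HEK293T line with PR-responsive UAS-beta-lactamase. Cells were challenged with compound in the presence of 1 nM R5020 final for 16 hr at 37C; B/G FRET substrate, 2 hr room temperature, fluorescence.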

[12] = qHTS assay to identify small molecule antagonists of the progesterone receptor (PR) signaling pathway - cell viability counter screen (AID 1346798); also: series mostly up to about 92 µM; nearly all actives have a fitted effect of over 50% in size
Summary of the method: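 Measures cytotoxicity in parallel with the PR antagonist reporter read: HEK293T PR-UAS-bla cells get compound and R5020 for 16 hr, and remaining viable cells are quantified by CellTiter-Glo luminescence.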

[13] = qHTS assay to identify small molecule agonists of the progesterone receptor (PR) signaling pathway - cell viability counter screen (AID 1346799; calls by dose curve; also: nearly all actives have a fitted effect of over 45% in size)
Summary of the method: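 Using the same plates as the PR reporter screen, HEK293T PR-UAS-bla cells received compounds for 16 hr at 37C and were then lysed with CellTiter-Glo; luminescence was read 30 min later at room temperature.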

[14] = qHTS assay to identify small molecule antagonists of the TGF-beta/Smad signaling pathway - cell viability counter screen (AID 1346824); also: nearly all actives have a fitted effect of over 50% in size
Summary of the method: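 SBE-bla HEK 293T cells were plated overnight at 37 C, then given compounds in DMSO plus TGF-beta1 (added as 0.25 ng/mL solution) for 5 hr. After the bla read, CellTiter-Glo was added to the same wells and luminescence read after 30 min at room temperature.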

[15] = qHTS assay to identify small molecule agonists of the TGF-beta/Smad signaling pathway - cell viability counter screen (AID 1346829); also: top concentration of the series differs between compounds; nearly all actives have a fitted effect of over 45% in size
Summary of the method: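 Tox21 qHTS format: SBE-bla HEK 293T cells treated with DMSO-dissolved compounds for 5 hr; CellTiter-Glo luminescence after 30 min at room temperature.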

[16] = qHTS assay to identify small molecule agonists of the TGF-beta/Smad signaling pathway (AID 1346859; active = well fitted activation curve with a large enough effect in the signal ratio in the repeat runs, not every such curve was filed as active; the % refers to the signal ratio; also: series mostly up to about 77 µM)
Summary of the method: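 Beta-lactamase reporter activity downstream of Smad binding elements was measured in stably transfected HEK 293T cells; compounds were incubated for 5 hr, substrate for 2 hr at room temperature.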

[17] = qHTS assay to identify small molecule agonists or antagonists of the thyroid stimulating hormone receptor (TSHR) signaling pathway - wild type cell line counter screen (AID 1259384; calls by dose curve)
Summary of the method: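 Wild-type HEK293 cells were plated 18 h at 37 C/5% CO2, pin-dosed with compound plus Ro20-1724 medium, held 30 min at room temperature, then given cAMP-d2 and anti-cAMP-cryptate; fluorescence was read after 1 h. Fifteen concentrations, triplicate.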

[18] = target: Thyrotropin-releasing hormone receptor (Homo sapiens) (UniProt P34981); experiment: qHTS assay to identify small molecule antagonists of the thyrotropin-releasing hormone receptor (TRHR) signaling pathway (AID 1346877; active = well fitted inhibition curve with a large enough effect in the repeat runs, not every such curve was filed as active; also: series mostly up to about 51 µM)
Summary of the method: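 Antagonist mode: after a 5 min room-temperature compound exposure, cells were stimulated with 1 nM (final) TRH. Dye-loaded TRHR-HEK293 cells were used, and calcium-dependent fluorescence was followed for 3 min, with 15-point titrations run in triplicate.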

[19] = target: Thyrotropin receptor (Homo sapiens) (UniProt P16473); experiment: qHTS assay to identify small molecule antagonists of the thyroid stimulating hormone receptor (TSHR) signaling pathway (AID 1259385; calls by dose curve; also: nearly all actives have a fitted effect of over 20% in size)
Summary of the method: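 TSHR-HEK293 cells were plated and held 18 h at 37C/5% CO2, then given compound plus Ro20-1724 and stimulated with TSH at 1.5 ng/mL final. After 30 min at room temperature, cAMP was detected with cAMP-d2/anti-cAMP-cryptate (1 h) by fluorescence.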

[20] = target: Androgen receptor (Homo sapiens) (UniProt P10275); experiment: qHTS assay to identify small molecule agonists of the androgen receptor (AR) signaling pathway in the presence of an antagonist (AID 1259381; calls by dose curve; also: nearly all actives have a fitted effect of over 15% in size)
Summary of the method: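 Agonist-mode confirmation run against 3.0 uM final nilutamide: compounds titrated at 15 concentrations onto MDA-kb2 MMTV-luciferase reporter cells. Luminescence measured with ONE-Glo following 16 hr incubation, 37C, 0% CO2.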

Measured: Potency

Chain of Progesterone receptor (Homo sapiens) (P06401 whole entry, looked up): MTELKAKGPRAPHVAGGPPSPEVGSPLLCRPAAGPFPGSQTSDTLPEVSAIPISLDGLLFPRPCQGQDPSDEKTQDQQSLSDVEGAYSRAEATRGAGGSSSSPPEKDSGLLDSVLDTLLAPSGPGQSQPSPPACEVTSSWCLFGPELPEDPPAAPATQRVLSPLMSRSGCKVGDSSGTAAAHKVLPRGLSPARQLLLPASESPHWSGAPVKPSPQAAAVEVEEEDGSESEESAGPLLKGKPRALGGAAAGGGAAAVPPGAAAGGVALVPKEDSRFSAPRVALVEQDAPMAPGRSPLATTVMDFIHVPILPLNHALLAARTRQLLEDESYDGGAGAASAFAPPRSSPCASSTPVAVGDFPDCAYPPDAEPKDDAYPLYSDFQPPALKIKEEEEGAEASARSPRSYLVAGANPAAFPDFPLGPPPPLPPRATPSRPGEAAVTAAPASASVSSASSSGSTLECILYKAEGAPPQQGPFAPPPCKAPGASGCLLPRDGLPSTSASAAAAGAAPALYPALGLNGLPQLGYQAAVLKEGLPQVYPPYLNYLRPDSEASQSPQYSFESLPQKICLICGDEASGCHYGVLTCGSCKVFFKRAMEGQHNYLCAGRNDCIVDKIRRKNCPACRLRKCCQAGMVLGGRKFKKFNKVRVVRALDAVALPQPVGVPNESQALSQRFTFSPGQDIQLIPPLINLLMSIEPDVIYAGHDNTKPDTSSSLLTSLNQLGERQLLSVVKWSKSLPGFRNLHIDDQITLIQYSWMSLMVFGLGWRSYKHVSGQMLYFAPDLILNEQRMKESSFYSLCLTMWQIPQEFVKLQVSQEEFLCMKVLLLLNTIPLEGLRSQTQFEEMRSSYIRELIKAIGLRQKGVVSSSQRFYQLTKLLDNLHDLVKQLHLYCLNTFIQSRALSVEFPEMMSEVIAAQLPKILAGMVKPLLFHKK
Chain of Estrogen receptor beta (Homo sapiens) (Q92731 whole entry, looked up): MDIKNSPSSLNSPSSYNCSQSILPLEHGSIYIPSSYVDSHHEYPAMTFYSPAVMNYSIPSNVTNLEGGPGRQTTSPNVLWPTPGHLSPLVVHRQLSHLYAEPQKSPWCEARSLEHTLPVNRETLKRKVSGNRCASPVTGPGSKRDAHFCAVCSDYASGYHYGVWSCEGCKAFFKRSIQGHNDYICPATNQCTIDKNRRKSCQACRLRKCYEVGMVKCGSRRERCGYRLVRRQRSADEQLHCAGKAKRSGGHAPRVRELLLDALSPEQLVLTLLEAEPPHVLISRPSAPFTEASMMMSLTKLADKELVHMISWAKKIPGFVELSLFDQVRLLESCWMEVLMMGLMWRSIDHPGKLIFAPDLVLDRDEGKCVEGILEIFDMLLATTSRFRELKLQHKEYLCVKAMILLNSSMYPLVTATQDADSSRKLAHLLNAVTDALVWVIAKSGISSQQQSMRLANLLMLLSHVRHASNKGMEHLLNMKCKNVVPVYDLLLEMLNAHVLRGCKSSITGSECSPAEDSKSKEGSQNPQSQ
Chain of Estrogen receptor (Homo sapiens) (P03372 whole entry, looked up): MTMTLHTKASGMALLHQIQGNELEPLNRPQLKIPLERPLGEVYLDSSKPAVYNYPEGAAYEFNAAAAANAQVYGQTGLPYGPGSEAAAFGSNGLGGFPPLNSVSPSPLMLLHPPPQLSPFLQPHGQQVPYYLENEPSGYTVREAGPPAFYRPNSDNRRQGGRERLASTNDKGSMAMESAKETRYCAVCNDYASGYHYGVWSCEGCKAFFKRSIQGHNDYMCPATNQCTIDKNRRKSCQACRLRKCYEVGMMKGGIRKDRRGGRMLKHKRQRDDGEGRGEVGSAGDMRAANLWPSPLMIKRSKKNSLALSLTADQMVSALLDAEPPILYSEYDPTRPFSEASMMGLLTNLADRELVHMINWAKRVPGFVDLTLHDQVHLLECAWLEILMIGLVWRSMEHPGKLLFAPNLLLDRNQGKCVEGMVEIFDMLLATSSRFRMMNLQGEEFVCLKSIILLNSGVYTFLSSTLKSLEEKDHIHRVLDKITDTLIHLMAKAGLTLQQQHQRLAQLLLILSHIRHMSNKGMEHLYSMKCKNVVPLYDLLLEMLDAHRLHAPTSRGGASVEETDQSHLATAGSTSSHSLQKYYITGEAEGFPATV
Chain of Androgen receptor (Homo sapiens) (P10275 whole entry, looked up): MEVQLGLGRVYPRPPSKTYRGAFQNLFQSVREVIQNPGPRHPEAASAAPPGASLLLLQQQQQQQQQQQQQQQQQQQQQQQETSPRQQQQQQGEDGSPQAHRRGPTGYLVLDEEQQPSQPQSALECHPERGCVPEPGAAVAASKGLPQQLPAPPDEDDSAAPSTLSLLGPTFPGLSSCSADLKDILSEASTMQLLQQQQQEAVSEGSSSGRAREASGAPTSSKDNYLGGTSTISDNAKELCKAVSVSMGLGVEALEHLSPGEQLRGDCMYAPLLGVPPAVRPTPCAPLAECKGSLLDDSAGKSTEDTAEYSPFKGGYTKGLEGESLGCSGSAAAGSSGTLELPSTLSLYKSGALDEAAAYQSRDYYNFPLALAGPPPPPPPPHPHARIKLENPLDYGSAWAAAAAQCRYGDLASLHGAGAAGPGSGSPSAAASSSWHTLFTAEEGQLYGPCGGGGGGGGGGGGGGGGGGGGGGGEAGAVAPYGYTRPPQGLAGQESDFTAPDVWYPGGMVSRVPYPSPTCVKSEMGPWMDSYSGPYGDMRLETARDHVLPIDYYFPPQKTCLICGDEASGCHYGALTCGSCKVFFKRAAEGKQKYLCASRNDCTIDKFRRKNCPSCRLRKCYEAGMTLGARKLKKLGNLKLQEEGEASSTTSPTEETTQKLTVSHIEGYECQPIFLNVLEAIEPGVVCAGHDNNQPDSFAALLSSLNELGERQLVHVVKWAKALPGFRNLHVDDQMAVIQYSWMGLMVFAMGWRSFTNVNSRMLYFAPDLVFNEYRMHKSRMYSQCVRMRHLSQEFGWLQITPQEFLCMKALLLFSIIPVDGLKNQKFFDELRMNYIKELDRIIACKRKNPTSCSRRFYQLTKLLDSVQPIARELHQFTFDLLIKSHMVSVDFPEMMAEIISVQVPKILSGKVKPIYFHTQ
Chain of Thyrotropin receptor (Homo sapiens) (P16473 whole entry, looked up): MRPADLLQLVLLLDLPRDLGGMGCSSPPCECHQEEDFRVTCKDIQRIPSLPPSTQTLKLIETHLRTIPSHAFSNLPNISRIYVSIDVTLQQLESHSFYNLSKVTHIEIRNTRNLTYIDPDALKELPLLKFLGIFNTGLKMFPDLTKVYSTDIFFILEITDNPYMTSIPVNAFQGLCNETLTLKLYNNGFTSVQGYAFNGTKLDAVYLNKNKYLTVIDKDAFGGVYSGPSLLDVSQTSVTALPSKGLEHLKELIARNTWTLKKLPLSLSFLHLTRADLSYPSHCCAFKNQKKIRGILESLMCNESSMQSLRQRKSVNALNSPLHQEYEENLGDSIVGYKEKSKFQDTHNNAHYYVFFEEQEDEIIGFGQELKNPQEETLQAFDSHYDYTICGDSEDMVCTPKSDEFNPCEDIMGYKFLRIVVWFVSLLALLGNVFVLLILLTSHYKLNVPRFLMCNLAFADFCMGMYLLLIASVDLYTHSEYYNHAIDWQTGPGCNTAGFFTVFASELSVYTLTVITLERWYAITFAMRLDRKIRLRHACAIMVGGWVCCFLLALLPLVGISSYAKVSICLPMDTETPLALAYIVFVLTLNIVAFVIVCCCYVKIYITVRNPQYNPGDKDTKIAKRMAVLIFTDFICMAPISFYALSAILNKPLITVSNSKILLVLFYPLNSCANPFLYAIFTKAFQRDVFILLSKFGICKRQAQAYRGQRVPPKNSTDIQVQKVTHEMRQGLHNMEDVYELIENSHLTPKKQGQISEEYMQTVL
Chain of Thyrotropin-releasing hormone receptor (Homo sapiens) (P34981 whole entry, looked up): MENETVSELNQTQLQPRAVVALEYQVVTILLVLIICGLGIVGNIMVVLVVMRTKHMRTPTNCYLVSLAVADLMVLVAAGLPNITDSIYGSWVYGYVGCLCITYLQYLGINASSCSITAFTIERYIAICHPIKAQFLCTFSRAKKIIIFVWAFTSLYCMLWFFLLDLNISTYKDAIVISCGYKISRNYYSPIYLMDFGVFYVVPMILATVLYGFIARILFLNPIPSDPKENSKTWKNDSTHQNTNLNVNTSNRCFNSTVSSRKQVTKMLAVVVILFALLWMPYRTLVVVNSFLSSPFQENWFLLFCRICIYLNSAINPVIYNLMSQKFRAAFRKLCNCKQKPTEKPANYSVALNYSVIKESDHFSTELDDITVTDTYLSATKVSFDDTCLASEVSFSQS

O=[N+]([O-])c1ccc(F)cc1F
not listed: [17] | [18] | [19] | [20]
inactive: all other assays above

CC(C(=O)O)c1ccc(CC2CCCC2=O)cc1 (centres undefined)
not listed: [15] | [19] | [20]
inactive: all other assays above

C=C1CC[C@H]2C[C@@H]1C2(C)C
not listed: [11] | [20]
inactive: all other assays above

CCC(=O)OC(C)c1ccccc1 (centres undefined)
not listed: [20]
inactive: all other assays above

COC(=O)c1c(Cl)c(Cl)c(C(=O)OC)c(Cl)c1Cl
not listed: [11] | [18] | [20]
inactive: all other assays above

CCOC(=O)c1ccc(C)cc1
not listed: [17] | [19] | [20]
inactive: all other assays above

Oc1ccc(C2CNCCc3c2cc(O)c(O)c3Cl)cc1 (centres undefined)
not listed: [8] | [18] | [20]
inactive: all other assays above

CCCCC(CC)COC(=O)c1ccccc1O (centres undefined)
not listed: [19] | [20]
inactive: all other assays above

CC(=O)CC(C)(C)C1CCCCC1
not listed: [10] | [11] | [17] | [18] | [19] | [20]
inactive: all other assays above

NCCc1cnc[nH]1
not listed: [8] | [18] | [20]
inactive: all other assays above

NC(=O)c1cn(Cc2c(F)cccc2F)nn1
not listed: [8] | [18] | [20]
inactive: all other assays above

NS(=O)(=O)c1ccc(C(=O)O)cc1
not listed: [4] | [14] | [18]
inactive: all other assays above

C=CCOCC(CC)(CO)COCC=C
not listed: [8] | [15] | [20]
inactive: all other assays above

CC(C)=CCCC(C)CC(=O)O (centres undefined)
not listed: [8] | [18] | [20]
inactive: all other assays above

CCN1CCC[C@H]1CNC(=O)c1cc(S(N)(=O)=O)ccc1OC
not listed: [8] | [20]
inactive: all other assays above

N=C(N)c1ccccc1
not listed: [8] | [20]
inactive: all other assays above

C=CCCCCCCCCC=O
not listed: [6] | [12] | [13] | [18] | [20]
inactive: all other assays above

COC(=O)CC(C)=O
not listed: [8] | [20]
inactive: all other assays above

Brc1c(NC2=NCCN2)ccc2nccnc12
not listed: [3] | [6] | [8] | [16] | [18] | [20]
inactive: all other assays above

CC[N+](C)(C)c1cccc(O)c1
not listed: [6] | [8] | [11] | [15] | [18] | [20]
inactive: all other assays above

CCc1ccc(O)c(OC)c1
not listed: [3] | [8] | [11] | [18] | [20]
inactive: all other assays above

O=C(O)CCCc1ccccc1
not listed: [4] | [8] | [12] | [20]
inactive: all other assays above

O=C(CCCN1CCN(c2ccccn2)CC1)c1ccc(F)cc1
not listed: [6] | [8] | [16] | [19] | [20]
inactive: all other assays above

CCCCCCCCS(=O)(=O)Cl
not listed: [4] | [8] | [16] | [20]
inactive: all other assays above

O=C(c1ccccc1)C1CCCCC1
not listed: [3] | [4] | [16]
inactive: all other assays above

O=C1CCCC(=O)C1
not listed: [8] | [17] | [18] | [19] | [20]
inactive: all other assays above

CCCCOCCOCCOCCCC
not listed: [8] | [16] | [20]
inactive: all other assays above

COc1c(N2C[C@@H]3CCCN[C@@H]3C2)c(F)cc2c(=O)c(C(=O)O)cn(C3CC3)c12
not listed: [4] | [14] | [15] | [17] | [18] | [20]
inactive: all other assays above

CCn1ccnc1CC1COc2ccccc2O1 (centres undefined)
not listed: [3] | [4]
inactive: all other assays above

O=c1[nH]c(=O)n([C@H]2C[C@H](O)[C@@H](CO)O2)cc1I
not listed: [8] | [10] | [13] | [18] | [20]
inactive: all other assays above

CO/N=C(/C(=O)N[C@@H]1C(=O)N2C(C(=O)OCOC(=O)C(C)(C)C)=C(C)CS[C@H]12)c1csc(N)n1
not listed: [8] | [15] | [18] | [20]
inactive: all other assays above
